Screening results as filed in PubChem BioAssay.
BaF3 tox = parental Ba/F3 viability inhibition as JAK2V617F counter-screen; CellTiter-Glo ATP luminescence; inhibition, % at 5.6 µM; 220,000 tested, 1.1% active; AID 1486;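 active = inhibition above a per-campaign cutoff, the mean inhibition of all tested compounds plus 3 SD, cut at about 27% in these data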;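 note: 0% = DMSO wells and 100% = JAK Inhibitor I control wells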
APP 5UTR inh = APP translation inhibition; SH-SY5Y APP 5'UTR-luciferase reporter, luminescence; 190,000 tested, 0.82% active; inhibition, % at 2 µM;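 active = inhibition above a set limit, derived from the sample mean plus 3 SD, cut at about 45% in these data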
KLF5 inh = suppresses KLF5 promoter-driven expression. DLD-1 KLF5 promoter-luciferase reporter, luminescence. inhibition, % at 5 µM. 290,000 tested, 0.23% active;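 active = inhibition above a per-plate limit of that plate's mean compound inhibition plus 3 SD, cut at about 60% in these data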;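 note: 0% = DMSO wells and 100% = LY294002 at 200 µM; higher means less KLF5 promoter-driven luciferase light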
IEC-6 tox-1 = kills IEC-6 intestinal cells in KLF5 counter-screen. IEC-6 cytotoxicity, luminescence viability. inhibition, % at 5 µM. 290,000 tested, 0.78% active. AID 1825;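 note: 0% = plate median of test compound wells and 100% = cytotoxic reference compound wells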
Ba/F3 V617F tox = reduce viability of Ba/F3 cells dependent on JAK2V617F; AID 1446; Ba/F3 EpoR-JAK2V617F viability, ATP luminescence; inhibition, % at 5.6 µM; 220,000 tested, 1.1% active;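 active = inhibition above the campaign mean plus 3 SD over all tested compounds, cut at about 24% in these data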;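 note: cytokine-independent growth of Ba/F3 cells driven by EpoR plus mutant JAK2; 0% = DMSO-treated cells and 100% = JAK inhibitor I control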
BaF3 parental 2 = counter-screen for JAK2V617F inhibitors: parental Ba/F3 viability inhibitors; shares compounds with Ba/F3 V617F tox; CellTiter-Glo luminescence; cells kept alive by added IL-3; inhibition, % at 5.6 µM; 580 tested, 31% active;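 active = cell growth inhibition above the hit limit set in the earlier mutant JAK2 cell screen, cut at about 27% in these data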;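 note: plate controls were DMSO-treated cells for no effect and JAK Inhibitor I control wells for full effect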
JAK2V617F confrm = Ba/F3 EpoR-JAK2V617F viability loss, confirmation. shares compounds with Ba/F3 V617F tox. CellTiter-Glo luminescence. inhibition, % at 5.6 µM. 580 tested, 66% active. AID 1521;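 active = mean inhibition above the hit cutoff derived in the earlier primary screen, cut at about 25% in these data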;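 note: 0% = DMSO-treated cells and 100% = JAK inhibitor I control wells; higher means lower luminescence from reduced cell ATP and viability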
KLF5 inh confirm = confirmation of KLF5 inhibitors; shares compounds with KLF5 inh; DLD-1 KLF5 promoter firefly luciferase reporter, luminescence; inhibition, % at 4 µM; 610 tested, 79% active; AID 1834;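 active = inhibition above a set limit taken from the earlier primary screen, cut at about 63% in these data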;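 note: 0% = DMSO wells and 100% = LY294002 at 200 µM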
IEC-6 tox-2 = counter-screen for KLF5 inhibitors: cytotoxicity in rat IEC-6 cells; shares compounds with KLF5 inh; IEC-6 rat intestinal cells, viability luminescence; inhibition, % at 4 µM; 610 tested, 56% active; AID 1905; in the data active = inhibition above about 23%;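 note: cells exposed to compounds for 48 hours before viability read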
IEC-6 cytotox cf = IEC-6 cytotoxicity, confirmation assay. 1,900 tested, 63% active. inhibition, % at 5 µM. IEC-6 rat intestinal epithelial viability, luminescence. shares compounds with IEC-6 tox-1;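 note: 0% = vehicle and 100% = reference cytotoxic drug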
The depositor's hits bear a star; . = no result given. The list is not random: actives were taken first. Their share in the collection is about 1.9%. Cut-off read from the data, not from the text of the source, unless noted: active = inhibition above about 22%; inactive = the rest.

SMILES	BaF3 tox	APP 5UTR inh	KLF5 inh	IEC-6 tox-1	Ba/F3 V617F tox	IEC-6 cytotox cf	others
O=C(c1ccccc1F)c1cn(CC(=O)N2CCCCC2)c2ccccc12	3	6	2	3	49*	.	BaF3 parental 2=-5;JAK2V617F confrm=-16
CCC(C)n1c(O)c(C=NC(C)c2ccccc2)c(=O)[nH]c1=S (centres undefined)	-2	.	-28	-3	-1	.
O=C1CN=C(c2ccc[nH]2)c2cc(Cl)ccc2N1	37*	.	4	31*	54*	22
C[C@@H]1O[C@@H](O[C@H]2C[C@@H](O)[C@]3(CO)[C@H]4[C@H](O)C[C@]5(C)[C@@H](C6COC(=O)C6)CC[C@]5(O)[C@@H]4CC[C@]3(O)C2)[C@H](O)[C@H](O)[C@H]1O (some centres undefined)	6	93*	64*	2	4	.	KLF5 inh confirm=71*;IEC-6 tox-2=3
CC(C)[C@H]1C(=O)O[C@H](C(C)C)C(=O)N(C)[C@@H](C(C)C)C(=O)O[C@H](C(C)C)C(=O)N(C)[C@@H](C(C)C)C(=O)O[C@H](C(C)C)C(=O)N1C	77*	5	70*	89*	98*	54*	KLF5 inh confirm=-3;IEC-6 tox-2=10
COC(=O)C(Cc1ccc(N(CCCl)CCCl)cc1)N=Cc1ccccc1O (centres undefined)	.	.	-12	90*	.	78*
COc1cccc(CN2CCN(Cc3cccc(F)c3)CC2)c1	.	.	6	1	.	.
Nc1cc(Cl)c2nonc2c1[N+](=O)[O-]	2	96*	14	69*	47*	30*
CC(C)C(=O)c1cn(Cc2ccccc2C#N)c2ccccc12	-3	-20	-4	0	-5	.
CCCCCCC[n+]1ccc(-c2cc[n+](CCCCCCC)cc2)cc1	93*	16	77*	11	95*	.	KLF5 inh confirm=63*;IEC-6 tox-2=-7
CCN1/C(=C\C=C\C2=[N+](CC)c3ccccc3C2(C)C)C(C)(C)c2ccccc21	93*	93*	84*	64*	99*	70*	KLF5 inh confirm=104*;IEC-6 tox-2=64*
CCC(C)NC(=O)CCC(=O)OC1O[C@H]2OC3(C)CC[C@H]4[C@H](C)CCC(C1C)C24OO3 (some centres undefined)	.	.	84*	35*	.	23*
O=C(COc1ccc(Cl)cc1)NC1CN2CCC1CC2 (centres undefined)	-2	-7	-20	4	0	.
CC(=O)O[C@@]12CO[C@@H]1C[C@H](O)[C@@]1(C)C(=O)[C@H](O)C3=C(C)[C@@H](O)C[C@@](O)([C@@H](OC(=O)c4ccccc4)C12)C3(C)C (some centres undefined)	.	.	-9	6	.	.
O=C(Nc1ccc(Cl)cc1)Nc1nccs1	79*	60*	24	68*	85*	60*
Cc1ccc(S(=O)(=O)N2CC3CC(C2)c2cccc(=O)n2C3)cc1 (centres undefined)	6	-9	-17	0	0	.
Fc1cccc(F)c1-c1nc(-c2ccc(Cl)cc2)no1	4	.	-6	-1	-3	.
CC[C@@]1(O)C(=O)OCc2c1cc1n(c2=O)Cc2cc3ccccc3nc2-1	93*	.	62*	97*	98*	72*	KLF5 inh confirm=94*;IEC-6 tox-2=75*
c1ccc2c(CN3CCN(C4CCCCC4)CC3)c[nH]c2c1	4	6	-2	1	-2	.
Cc1ccc(C)c(OCc2cc(C(=O)N3C[C@H]4C[C@@H](C3)c3cccc(=O)n3C4)no2)c1	.	.	-21	-7	.	.
O=C(O)c1nonc1-c1nonc1C(=O)O	8	-14	-28	5	5	.
CCCCN=Cc1c(O)n(-c2c(C)cc(C)cc2C)c(=O)[nH]c1=O	1	-5	10	-1	-4	.
Cc1nn(Cc2ccccc2Cl)c(C)c1C(=O)OCC(=O)NC1CCCC(C)C1C (centres undefined)	11	-9	-16	0	76*	.	BaF3 parental 2=-3;JAK2V617F confrm=0
CC(C)n1c(=O)c(C=Nc2ccc(Cl)cc2)c(O)n(Cc2ccco2)c1=O	12	-5	-3	0	2	.
COC12C(COC(N)=O)C3=C(C(=O)C(C)=C(N)C3=O)N1CC1C2N1C (centres undefined)	10	.	14	5	29*	.	BaF3 parental 2=50*;JAK2V617F confrm=96*
SMILES	BaF3 tox	APP 5UTR inh	KLF5 inh	IEC-6 tox-1	Ba/F3 V617F tox	IEC-6 cytotox cf	others
C[C@@H]1CC[C@H]2[C@@H](C)C(=O)O[C@@H]3O[C@@]4(C)CC[C@@H]1[C@]32OO4	.	.	12	4	.	.
CCN1CCN(c2cc(=O)n3ccccc3n2)CC1	.	.	-19	8	.	.
O=c1[nH]c(=O)n(-c2ccccc2)c(O)c1/C=C1/C(c2ccccc2)=Nc2ccccc21	68*	68*	32	55*	80*	.
CCn1nc(/C=C/c2ccccc2)nc2c(=O)n(C)c(=O)nc1-2	24	-41	-49	102*	44*	104*	BaF3 parental 2=103*;JAK2V617F confrm=99*
O=C(Nc1nccs1)C(Cl)(Cl)Cl	5	5	-1	-2	2	.
Cc1ccc(Cn2cc(C=O)c(-c3ccc(C)cc3)n2)cc1	0	-25	-22	-4	-5	.
CCC(C)C(NC(=O)CCCNC(=O)CCC(=O)OC1O[C@H]2OC3(C)CC[C@H]4[C@H](C)CCC(C1C)C24OO3)C(=O)O (some centres undefined)	.	.	83*	34*	.	26*	KLF5 inh confirm=84*;IEC-6 tox-2=41*
CC(=O)OC(C)(C)/C=C/C(=O)C(C)(O)C1[C@H](O)C[C@@]2(C)C3CC=C4C(CC[C@@H](O)C4(C)C)[C@]3(CO)C(=O)C[C@]12C (some centres undefined)	.	.	90*	99*	.	97*	KLF5 inh confirm=93*;IEC-6 tox-2=96*
COc1ccc(C=C2C(=O)N(C)C(=O)N(C)C2=O)cc1CSc1ccccn1	0	14	-10	-6	-3	.
C/C=C(\C)C(=O)N[C@@H](c1ccccc1)[C@@H](O)C(=O)O[C@H]1C[C@@]2(O)[C@@H](OC(=O)c3ccccc3)C3[C@](C)(C(=O)[C@H](OC(C)=O)C(=C1C)C2(C)C)[C@@H](O)C[C@H]1OC[C@@]31OC(C)=O (some centres undefined)	.	.	64*	88*	.	72*	KLF5 inh confirm=88*;IEC-6 tox-2=78*
CN(C)c1ccc(/C=C/c2cc[n+](C)c3ccccc23)cc1	82*	-5	32	28*	101*	21
